# Data: ChEMBL document CHEMBL3988442, “University of Dundee, Small-Polar-MMV Screening Library” (2021)
# The whole screen tested about 66,000 compounds, of which about 960 (1.5%) showed an effect of 50% or more. The full list was thinned out, with strong results kept by preference.
# System: Trypanosoma brucei
# Assay: Trypanosoma brucei 72 hour study
# Format: functional, organism-based
# Set-up: scale not given: in the data most compounds retested in dose-response had high values
smiles,measurement,setting,value
Cc1ccc(S(C)(=O)=O)cc1C(=O)NS(=O)(=O)c1cccs1,Percent Effect,"30.3 µM, […]",-1.699%
Cc1ccc(S(C)(=O)=O)cc1C(=O)NS(=O)(=O)c1ccc(Cl)cc1,Percent Effect,"30.3 µM, […]",-20.93%
Cc1ccc(S(=O)(=O)NC(=O)c2cc(S(C)(=O)=O)ccc2C)s1,Percent Effect,"30.3 µM, […]",94.94%
Cc1ccc(S(=O)(=O)Nc2ccc(C)c(C(=O)O)c2)s1,Percent Effect,"30 µM, 30.03 µM",-9.875%
Cc1ccc(C(=O)NS(C)(=O)=O)cc1S(C)(=O)=O,Percent Effect,"30 µM, 30.03 µM",7.017%
Cc1ccc(S(C)(=O)=O)cc1C(=O)NS(C)(=O)=O,Percent Effect,"30.3 µM, […]",76.39%
Cc1ccc(F)cc1S(=O)(=O)Nc1ccc2c(C(=O)O)c[nH]c2c1,Percent Effect,10 µM,-37.32%
Clc1ccccc1-c1cc(CNc2ncnc3c2CCNCC3)no1,Percent Effect,"30 µM, 30.03 µM",-18.38%
O=C(CCNC(=O)c1cnccn1)Nc1ncc[nH]1,Percent Effect,"30 µM, 30.03 µM",-39.01%
O=C(Nc1cccc2c1CCCC2)c1cccnc1N1CCCNCC1,Percent Effect,"30.3 µM, […]",-17.09%
same,Percent Effect,"10 mM, 10 mM as filed; unlikely as a test dose",-111.4%
CS(=O)(=O)NC[C@]12COC[C@H]1CN(C(=O)C1CCSCC1)C2,Percent Effect,"30.3 µM, […]",-61.89%
CNC(=O)c1cn[nH]c1C1CCN(Cc2ccccc2OC)C1 (centres undefined),Percent Effect,"30.3 µM, […]",0.9318%
CC(C)c1nnc(CN2CCCC3(CC2)CN(C)C(=O)O3)o1 (centres undefined),Percent Effect,"30 µM, 30.03 µM",-4.839%
CC(C)c1ccc(CN2CCCC3(CC2)CN(C)C(=O)O3)cc1 (centres undefined),Percent Effect,"30.3 µM, […]",97.32%
CC(C)c1ccc(CC(=O)N2CCCC3(CN(C)C(=O)O3)C2)cc1 (centres undefined),Percent Effect,"30.3 µM, […]",-36.52%
CN(C)C(=O)CO[C@H]1CN(Cc2nccs2)[C@@H]2COC[C@H]12.O=C(O)C(F)(F)F,Percent Effect,"30.3 µM, […]",-75.65%
Cc1cc2nc(C(C)C)cc(N(C)CC3CCCN(CCO)C3)n2n1 (centres undefined),Percent Effect,"30.3 µM, […]",9.548%
Cc1nc(CN2CCCC(CCc3ccc(F)cc3F)C2)c[nH]1 (centres undefined),Percent Effect,"30 µM, 30.03 µM",47.76%
Cc1nc(CN2CCCC(CCc3ccccc3F)C2)c[nH]1 (centres undefined),Percent Effect,"30.3 µM, […]",-5.303%
Cn1cc(CN2CCCC(CCc3ccc(F)c(F)c3)C2)cn1 (centres undefined),Percent Effect,"30 µM, 30.03 µM",-1.052%
Cc1nc(CN2CCCC(CCc3ccccc3C)C2)c[nH]1 (centres undefined),Percent Effect,"30.3 µM, […]",-10.1%
Cc1nc(CN2CCCC(CCc3c(F)cccc3F)C2)c[nH]1 (centres undefined),Percent Effect,"30 µM, 30.03 µM",77.03%
Cc1nc(CN2CCCC(CCc3ccc(F)c(F)c3)C2)c[nH]1 (centres undefined),Percent Effect,"30.3 µM, […]",50.38%
CN(C)[C@@H]1CCN(S(=O)(=O)C2CC2)[C@H]1Cc1ccccc1.O=C(O)C(F)(F)F,Percent Effect,"30.3 µM, […]",-33.03%
O=C1CCNc2ncc(-c3ccccc3Cl)cc2CN1C1CC1,Percent Effect,"30.3 µM, […]",10.61%
Cl.O=C(NCc1ccc(Cl)cc1)C1=NOC2(CCNC2)C1 (centres undefined),Percent Effect,"30 µM, 30.03 µM",4.958%
Cc1ccc(NC(=O)Nc2c[nH]c(=O)[nH]c2=O)c(C)c1,Percent Effect,"30 µM, 30.03 µM",-29.58%
Cc1cc(CN2CCC3(CC2)COC(COCC2CC2)C3)no1.O=C(O)C(F)(F)F (centres undefined),Percent Effect,"30.3 µM, […]",4.372%
Cc1cncc(CN2C[C@@H](O)[C@H](Oc3ccccc3)C2)c1,Percent Effect,"30.3 µM, […]",6.651%
c1ccc(-c2cc(CN3C[C@@H]4CC[C@H](C3)N(CC3CC3)C4)on2)cc1,Percent Effect,"30 µM, 30.03 µM",-36.61%
c1ccc(-c2cc(CN3C[C@@H]4CC[C@H](C3)N(CC3CCC3)C4)on2)cc1,Percent Effect,"30 µM, 30.03 µM",58.21%
c1ccc(-c2nnc(CN3C[C@@H]4CC[C@H](C3)N(CC3CCC3)C4)o2)cc1,Percent Effect,"30 µM, 30.03 µM",-46.57%
O=C(O)C(F)(F)F.O=C(O)C(F)(F)F.O=C(c1n[nH]c2c1CN(C1CCOCC1)CC2)N1CCCC1,Percent Effect,"30.3 µM, […]",-4.414%
CCOc1ccc(N(C)Cc2nnc(C)o2)cc1,Percent Effect,"30.3 µM, […]",-136.8%
CCOc1ccc(N(C)Cc2nc(C)c(C)o2)cc1,Percent Effect,"30.3 µM, […]",96.05%
CCOc1ccc(N(C)Cc2nnc(C3CC3)o2)cc1,Percent Effect,"30.3 µM, […]",-683%
CCn1ncc2c1C(COC)N(C(=O)CCc1ccccc1)CC2.O=C(O)C(F)(F)F (centres undefined),Percent Effect,"30.3 µM, […]",-62.76%
COC[C@@]12CC[C@@H](N3CCOCC3)C[C@H]1CCN(c1ncccc1Cl)C2,Percent Effect,"30 µM, 30.03 µM",81.93%
COC[C@@]12CC[C@@H](N3CCOCC3)C[C@H]1CCN(c1ncccc1C)C2,Percent Effect,"30.3 µM, […]",-4.564%
COC[C@@]12CC[C@@H](N3CCOCC3)C[C@H]1CCN(c1ncccc1F)C2,Percent Effect,"30.3 µM, […]",8.261%
Cl.Cl.O=C(CN1CCN(CC(O)C2CC2)CC1)NCc1ccccc1 (centres undefined),Percent Effect,"30.3 µM, […]",-20.63%
Cn1ccc(CN2CCCC23CCN(Cc2cccc(F)c2)CC3)n1.O=C(O)C(F)(F)F.O=C(O)C(F)(F)F,Percent Effect,"30.3 µM, […]",-80.78%
CCc1cc(C(F)(F)F)c2c(C3CCN(C(=O)COC)CC3)noc2n1,Percent Effect,"30.3 µM, […]",11.66%
O=C(N[C@@H]1CN(CCc2ccc(F)cc2)C[C@H]1O)c1cscn1,Percent Effect,"30.3 µM, […]",8.587%
O=C(O)C(F)(F)F.O=C(O)C(F)(F)F.O=C(c1cccnc1)N1CCn2cc(CN3CCCC3)nc2C1,Percent Effect,"30.3 µM, […]",-57.28%
O=C(NCCCNc1ccc(C(F)(F)F)cn1)c1ccccc1,Percent Effect,10 µM,-30.72%
N#Cc1ccc(C(=O)NCCCNc2ccc(C(F)(F)F)cn2)cc1,Percent Effect,"30 µM, 30.03 µM",0.4176%
N#CC1(C(=O)NCCCNc2ccc(C(F)(F)F)cn2)CCCC1,Percent Effect,"30 µM, 30.03 µM",104.7%
CCCN1C(=O)[C@H]2CC[C@@H]1CN(S(=O)(=O)c1cccc(Cl)c1)C2,Percent Effect,"30.3 µM, […]",-12.81%
Cc1cccc(CN2CCc3onc(CO)c3C2)n1.O=C(O)C(F)(F)F,Percent Effect,"30.3 µM, […]",-52.13%
O=C(O)C(F)(F)F.O=C(O)C(F)(F)F.c1cncc(OCc2noc3c2CN(Cc2ccsc2)CC3)c1,Percent Effect,"30 µM, 30.03 µM",-15.24%
O=C(Nc1ccc(Cl)cc1)c1nn(C2CCS(=O)(=O)C2)c2c1CCCC2 (centres undefined),Percent Effect,"30 µM, 30.03 µM",-43.99%
O=C(Nc1cccc(Cl)c1)c1nn(C2CCS(=O)(=O)C2)c2c1CCCC2 (centres undefined),Percent Effect,"30 µM, 30.03 µM",73.39%
O=C(Nc1ccccc1)c1nn(C2CCS(=O)(=O)C2)c2c1CCCC2 (centres undefined),Percent Effect,"30 µM, 30.03 µM",23.09%
COCC(C)NCc1ccc2[nH]c(C)c(C)c2c1 (centres undefined),Percent Effect,"30 µM, 30.03 µM",2.897%
Cc1[nH]c2ccc(CNc3cc(C(N)=O)ccn3)cc2c1C,Percent Effect,"30 µM, 30.03 µM",60.58%
CSCC(C)NCc1ccc2[nH]c(C)c(C)c2c1 (centres undefined),Percent Effect,"30 µM, 30.03 µM",-11.75%
Cc1[nH]c2ccc(CNc3cc(C(=O)NC(C)C)ccn3)cc2c1C,Percent Effect,"30 µM, 30.03 µM",50.33%
Cc1[nH]c2ccc(CNc3cc(C#N)ccn3)cc2c1C,Percent Effect,"30 µM, 30.03 µM",39.43%
COC(=O)C(C)NCc1ccc2[nH]c(C)c(C)c2c1 (centres undefined),Percent Effect,"30 µM, 30.03 µM",-35.15%
NC[C@H]1CC[C@H](C(NC(=O)CC2CCCCC2)c2ccccn2)CC1 (some centres undefined),Percent Effect,"30.3 µM, […]",-8.457%
COc1cnc(C2(O)CCN(C(=O)c3ccccn3)CC2)c(OC)n1,Percent Effect,"30.3 µM, […]",-9.61%
COc1c(CNCCNC(=O)c2cccc(C)c2)c(C)nn1C.Cl,Percent Effect,"30.3 µM, […]",0.1013%
O=C(NCC1CC1)[C@H]1C[C@@H]2CN(C(=O)NCc3ccccc3)C[C@H]1O2,Percent Effect,"30 µM, 30.03 µM",46.62%
COc1cccc(-c2n[nH]cc2CNC2CCN(C(C)C)CC2)c1.Cl,Percent Effect,"30 µM, 30.03 µM",-15.13%
COc1c(CNC2CCOc3ccccc32)c(C(C)C)nn1C (centres undefined),Percent Effect,"30 µM, 30.03 µM",25.19%
CC(C)c1nn(C)c(Cl)c1CNC1CCOc2ccccc21.Cl (centres undefined),Percent Effect,"30 µM, 30.03 µM",55.88%
CC(C)c1nn(C)c(N(C)C)c1CNC1CCOc2ccccc21 (centres undefined),Percent Effect,"30 µM, 30.03 µM",-51.78%
CN1CC(=O)N(c2cccc(F)c2)CC12CCN(CC1CCOCC1)C2.O=C(O)C(F)(F)F.O=C(O)C(F)(F)F (centres undefined),Percent Effect,"30 µM, 30.03 µM",9.991%
COc1ccc(C2=Nn3c(CN)nnc3-c3ccccc3C2)cc1,Percent Effect,"30 µM, 30.03 µM",2.28%
COc1ncccc1C(=O)N1CCCC(n2ccnc2C)C1 (centres undefined),Percent Effect,"30.3 µM, […]",-7.34%
Cc1ccoc1C(=O)NC1CCN(Cc2ccccc2F)CC1,Percent Effect,10 µM,-23.23%
same,Percent Effect,"30.3 µM, […]",4.829%
Cc1ccc(C(=O)NC2CCN(Cc3cccc4c3OCCO4)CC2)s1,Percent Effect,10 µM,-2.683%
same,Percent Effect,"30.3 µM, […]",68.24%
Cc1ccoc1C(=O)NC1CCN(Cc2ccccc2C#N)CC1,Percent Effect,10 µM,15.78%
same,Percent Effect,"30.3 µM, […]",-0.9403%
O=C(NC1CCN(Cc2cccc3c2OCCO3)CC1)c1cccs1,Percent Effect,10 µM,10.83%
same,Percent Effect,"30.3 µM, […]",7.019%
Cc1ccoc1C(=O)NC1CCN(Cc2cccc3ccccc23)CC1,Percent Effect,10 µM,-9.27%
same,Percent Effect,"30.3 µM, […]",57.41%
CC(C)C(=O)NC1CCN(Cc2cccc3c2OCCO3)CC1,Percent Effect,"30 µM, 30.03 µM",-15.03%
O=C(O)C(F)(F)F.O=C(c1ccc(F)cc1)N1CCC2(CCN(Cc3ccccn3)C2=O)C1 (centres undefined),Percent Effect,"30 µM, 30.03 µM",-50.24%
Cc1csc2ncc(-c3ccnc(N4CCC[C@H](C(N)=O)C4)n3)c(=O)n12,Percent Effect,"30.3 µM, […]",-8.345%
CCN(CC)Cc1cn2c(n1)CN(C1CCOC1)CC2.O=C(O)C(F)(F)F.O=C(O)C(F)(F)F (centres undefined),Percent Effect,"30.3 µM, […]",-56.79%
Cc1ccccc1C(N)c1ccncc1.Cl (centres undefined),Percent Effect,"30.3 µM, […]",-1.36%
CCOc1c(F)cccc1C(=O)N(CC)C(C)c1ccncc1 (centres undefined),Percent Effect,"30.3 µM, […]",3.975%
CCOc1c(F)cccc1C(=O)N(CC)C(C)c1cccnc1 (centres undefined),Percent Effect,"30.3 µM, […]",6.068%
CCOc1c(F)cccc1C(=O)N(c1cccnc1)C(C)C,Percent Effect,"30.3 µM, […]",99.6%
Cc1cc(C(=O)N2CCC3(CC2)C(=O)N(C)CCN3CC(C)C)c(C)o1.O=C(O)C(F)(F)F,Percent Effect,"30.3 µM, […]",2.031%
CCOC(=O)[C@]12CCCN(Cc3cccs3)C[C@H]1CN(C(C)C)C2.O=C(O)C(F)(F)F.O=C(O)C(F)(F)F,Percent Effect,"30.3 µM, […]",-11.59%
Cc1cc(=O)n2nc(Oc3ccc(C#N)cc3Cl)sc2n1,Percent Effect,"30 µM, 30.03 µM",98.96%
Cc1cc(=O)n2nc(Oc3cc(Cl)cc(Cl)c3)sc2n1,Percent Effect,"30 µM, 30.03 µM",-23.2%
Cc1cc(=O)n2nc(Oc3cccc(I)c3)sc2n1,Percent Effect,"30 µM, 30.03 µM",99.1%
Cc1cc(=O)n2nc(Oc3ccc(F)c(F)c3)sc2n1,Percent Effect,"30 µM, 30.03 µM",-14.16%
Cc1cc(=O)n2nc(Oc3ccc(Cl)c(C)c3)sc2n1,Percent Effect,"30 µM, 30.03 µM",-32.75%
Cc1cc(=O)n2nc(Oc3cccc(C(N)=O)c3)sc2n1,Percent Effect,"30 µM, 30.03 µM",-16.62%
CN1CCCCCC1C(=O)N1CCN(c2ccccc2C#N)CC1 (centres undefined),Percent Effect,"30 µM, 30.03 µM",14.65%
